From PubChem BioAssay AID1159580 (chemical genetic matrix, 2015)
“And” between values parts separate entries of the source, which are not always exact repeats. Equal entries are not always repeated. About 2,000 (36%) of roughly 5,500 compounds were called active. About 18% were inconclusive and are not listed. Cut-off read from the data, not from the text of the source: active = normalized growth mostly below about 0.91 (no sharp cut-off); inconclusive = no clear call, values can overlap the other calls; inactive = mostly above about 0.92. Some of the results follow.

Assay: chemical genetic growth profiling, strain panel (AID 1159580);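 note: tested at 20 µM; growth read once vehicle control cultures reached saturation at 30 °C; 1 = growth at the plate median or of vehicle wells; lower values mean less growth of the strain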
Conditions: S. cerevisiae deletion strains, growth OD

Measured: normalized growth

CC(C)C(C)/C=C/C(C)C1CCC2C3=CC=C4CC(O)CCC4(C)C3CCC21C (configuration not stated)
active: locus YAL026C, strain drs2, stronger effect = lower value 0.856 | locus YBR009C, strain hhf1, stronger effect = lower value 0.893 | locus YBR021W, strain FUR4, stronger effect = lower value 0.814 | locus YDL134C, strain PPH21, stronger effect = lower value 0.86 | locus YDR137W, strain rgp1, stronger effect = lower value 0.819 | locus YDR162C, strain NBP2, stronger effect = lower value 0.732 | locus YDR392W, strain spt3, stronger effect = lower value 0.635 | locus YDR502C, strain sam2, stronger effect = lower value 0.917 | locus YGL078C, strain dbp3, stronger effect = lower value 0.908 | locus YGL248W, strain PDE1, stronger effect = lower value 0.862 | locus YGL253W, strain hxk2, stronger effect = lower value 0.861 | locus YJL095W, strain BCK1 (second series), stronger effect = lower value 0.898 | locus YJL164C, strain tpk1, stronger effect = lower value 0.905 | locus YJL166W, strain qcr8, stronger effect = lower value 0.86 | locus YLR262C, strain YPT6 (second series), stronger effect = lower value 0.727 | locus YLR330W, strain CHS5, stronger effect = lower value 0.844 | locus YLR418C, strain cdc73, stronger effect = lower value 0.666 | locus YNL071W, strain lat1, stronger effect = lower value 0.773 | locus YNL307C, strain MCK1, stronger effect = lower value 0.774 | locus YOR270C, strain vph1, stronger effect = lower value 0.681 | locus YPR163C, strain tif3, stronger effect = lower value 0.828
inactive: locus YAL013W, strain DEP1, stronger effect = lower value 0.935 | locus YAL021C, strain ccr4, stronger effect = lower value 1 | locus YAL030W, strain snc1, stronger effect = lower value 0.995 | locus YBL061C, strain skt5, stronger effect = lower value 0.996 | locus YBR023C, strain chs3, stronger effect = lower value 0.992 | locus YBR171W, strain sec66, stronger effect = lower value 1.01 | locus YBR229C, strain ROT2, stronger effect = lower value 1.01 | locus YBR231C, strain swc5, stronger effect = lower value 1 | locus YBR279W, strain paf1, stronger effect = lower value 1 | locus YCL011C, strain gbp2, stronger effect = lower value 0.974 | locus YCL016C, strain dcc1, stronger effect = lower value 1.01 | locus YCL029C, strain bik1, stronger effect = lower value 0.996 | locus YCL061C, strain MRC1, stronger effect = lower value 1.01 | locus YCL069W, strain vba3, stronger effect = lower value 1.01 | locus YCR088W, strain abp1, stronger effect = lower value 1.01 | locus YDL005C, strain med2, stronger effect = lower value 0.996 | locus YDL035C, strain GPR1, stronger effect = lower value 0.943 | locus YDL040C, strain nat1, stronger effect = lower value 1.01 | locus YDL074C, strain BRE1, stronger effect = lower value 0.848 | locus YDL101C, strain DUN1, stronger effect = lower value 0.965 | locus YDL185W, strain tfp1, stronger effect = lower value 1.01 | locus YDL192W, strain arf1, stronger effect = lower value 0.959 | locus YDR001C, strain nth1, stronger effect = lower value 1.01 | locus YDR069C, strain doa4, stronger effect = lower value 0.957 | locus YDR101C, strain arx1, stronger effect = lower value 1.02 | locus YDR159W, strain sac3, stronger effect = lower value 0.935 | locus YDR195W, strain ref2 1.08 | locus YDR297W, strain sur2, stronger effect = lower value 0.993 | locus YDR318W, strain mcm21, stronger effect = lower value 0.958 | locus YDR334W, strain swr1, stronger effect = lower value 1.01 | locus YDR335W, strain msn5, stronger effect = lower value 0.958 | locus YDR388W, stronger effect = lower value 1 | locus YEL003W, strain gim4, stronger effect = lower value 0.986 | locus YEL037C, strain rad23, stronger effect = lower value 0.989 | locus YEL061C, strain CIN8 (second series), stronger effect = lower value 1 | locus YER015W, strain faa2, stronger effect = lower value 1.01 | locus YER016W, strain bim1, stronger effect = lower value 0.987 | locus YER110C, stronger effect = lower value 0.996 | locus YER111C, strain swi4, stronger effect = lower value 0.982 | locus YER155C, strain BEM2 (second series), stronger effect = lower value 0.968 | locus YER155C, strain BEM2, stronger effect = lower value 0.975 | locus YER167W, strain BCK2, stronger effect = lower value 1.01 | locus YFR010W, strain ubp6, stronger effect = lower value 0.992 | locus YGL086W, strain mad1, stronger effect = lower value 0.962 | locus YGL167C, strain pmr1, stronger effect = lower value 0.998 | locus YGL173C, strain kem1, stronger effect = lower value 0.99 | locus YGL227W, strain vid30, stronger effect = lower value 0.995 | locus YGL240W, strain doc1, stronger effect = lower value 0.928 | locus YGR135W, strain pre9, stronger effect = lower value 0.928 | locus YGR229C, strain SMI1, stronger effect = lower value 0.831 | locus YGR252W, strain gcn5, stronger effect = lower value 0.798 | locus YHR013C, strain ard1, stronger effect = lower value 0.972 | locus YHR027C, strain rpn1, stronger effect = lower value 0.999 | locus YHR030C, strain SLT2, stronger effect = lower value 0.964 and 1.01 | locus YHR079C, strain IRE1 (second series), stronger effect = lower value 0.998 | locus YHR079C, strain IRE1, stronger effect = lower value 1.01 | locus YHR094C, strain hxt1, stronger effect = lower value 1.01 | locus YHR129C, strain ARP1, stronger effect = lower value 0.962 | locus YHR142W, strain chs7, stronger effect = lower value 0.884 | locus YHR200W, strain rpn10, stronger effect = lower value 0.994 | locus YIL066C, strain RNR3, stronger effect = lower value 0.97 | locus YIL073C, strain SPO22, stronger effect = lower value 0.863 | locus YIL125W, strain kgd1, stronger effect = lower value 1.03 | locus YIR030C, strain dcg1, stronger effect = lower value 1.01 | locus YJL092W, strain hpr5, stronger effect = lower value 1.01 | locus YJL095W, strain BCK1, stronger effect = lower value 0.835 and 1.02 | locus YJL115W, strain asf1, stronger effect = lower value 1.01 | locus YJL129C, strain trk1, stronger effect = lower value 0.978 | locus YJL134W, strain LCB3, stronger effect = lower value 1.01 | locus YJL154C, strain vps35, stronger effect = lower value 1.01 | locus YJL168C, strain set2, stronger effect = lower value 1.02 | locus YJL187C, strain SWE1 (second series), stronger effect = lower value 0.936 | locus YJL187C, strain SWE1, stronger effect = lower value 0.989 | locus YJR043C, strain POL32, stronger effect = lower value 1.03 | locus YJR066W, strain TOR1, stronger effect = lower value 0.921 | locus YJR075W, strain HOC1, stronger effect = lower value 0.978 | locus YKL009W, strain mrt4, stronger effect = lower value 0.926 | locus YKL068W, stronger effect = lower value 1.01 | locus YKL085W, strain MDH1 (second series), stronger effect = lower value 1 | locus YKL085W, strain MDH1, stronger effect = lower value 1 | locus YKL160W, strain elf1, stronger effect = lower value 0.989 | locus YKR001C, strain vps1, stronger effect = lower value 0.9 | locus YKR026C, strain gcn3, stronger effect = lower value 0.99 | locus YKR091W, strain srl3, stronger effect = lower value 0.998 | locus YLL001W, strain dnm1, stronger effect = lower value 0.96 | locus YLL026W, stronger effect = lower value 0.984 | locus YLL041C, strain sdh2, stronger effect = lower value 1.01 | locus YLR027C, strain aat2, stronger effect = lower value 0.972 | locus YLR039C, strain RIC1, stronger effect = lower value 0.806 | locus YLR058C, strain SHM2, stronger effect = lower value 0.946 | locus YLR102C, strain apc9, stronger effect = lower value 1.02 | locus YLR113W, strain HOG1, stronger effect = lower value 1 | locus YLR221C, strain rsa3, stronger effect = lower value 0.938 | locus YLR258W, strain gsy2, stronger effect = lower value 0.959 | locus YLR262C, strain YPT6, stronger effect = lower value 0.801 | locus YLR268W, strain sec22, stronger effect = lower value 0.968 | locus YLR320W, strain mms22, stronger effect = lower value 0.929 | locus YLR342W, strain FKS1, stronger effect = lower value 0.997 | locus YLR357W, strain rsc2, stronger effect = lower value 1.01 | locus YLR370C, strain arc18, stronger effect = lower value 0.989 | locus YLR371W, strain rom2, stronger effect = lower value 1.05 | locus YLR384C, strain iki3, stronger effect = lower value 0.988 | locus YML016C, strain PPZ1, stronger effect = lower value 0.973 | locus YML032C, strain rad52, stronger effect = lower value 0.973 | locus YML120C, strain ndi1, stronger effect = lower value 0.985 | locus YML124C, strain tub3, stronger effect = lower value 1 | locus YMR058W, strain fet3, stronger effect = lower value 0.956 | locus YMR078C, strain ctf18, stronger effect = lower value 1 | locus YMR125W, strain sto1, stronger effect = lower value 1.01 | locus YMR205C, strain PFK2, stronger effect = lower value 0.937 | locus YMR223W, strain ubp8, stronger effect = lower value 0.941 | locus YMR231W, strain pep5, stronger effect = lower value 0.998 | locus YMR307W, strain GAS1, stronger effect = lower value 0.797 | locus YNL067W, strain RPL9B, stronger effect = lower value 0.924 | locus YNL128W, strain TEP1, stronger effect = lower value 0.994 | locus YNL153C, strain GIM3, stronger effect = lower value 0.966 | locus YNL183C, strain NPR1, stronger effect = lower value 0.951 | locus YNL209W, strain ssb2, stronger effect = lower value 1 | locus YNL233W, strain BNI4, stronger effect = lower value 0.887 | locus YNL248C, strain rpa49, stronger effect = lower value 0.939 | locus YNL250W, strain rad50, stronger effect = lower value 0.952 | locus YNL271C, strain bni1, stronger effect = lower value 0.979 | locus YNL298W, strain CLA4, stronger effect = lower value 0.977 | locus YNL322C, strain KRE1 (second series), stronger effect = lower value 0.996 | locus YNR049C, strain mso1, stronger effect = lower value 0.998 | locus YNR052C, strain pop2, stronger effect = lower value 0.952 | locus YOL012C, strain htz1 1.19 | locus YOL147C, strain pex11, stronger effect = lower value 0.996 | locus YOR001W, strain rrp6, stronger effect = lower value 0.996 | locus YOR061W, strain CKA2, stronger effect = lower value 0.933 | locus YOR069W, strain VPS5, stronger effect = lower value 0.98 | locus YOR070C, strain gyp1, stronger effect = lower value 0.976 | locus YOR080W, strain dia2, stronger effect = lower value 1.02 | locus YOR083W, strain WHI5, stronger effect = lower value 0.991 | locus YOR106W, strain vam3, stronger effect = lower value 0.889 | locus YOR136W, strain idh2, stronger effect = lower value 0.962 | locus YOR144C, strain elg1, stronger effect = lower value 1 | locus YOR184W, strain ser1, stronger effect = lower value 0.952 | locus YOR231W, strain MKK1, stronger effect = lower value 0.995 | locus YOR265W, strain rbl2, stronger effect = lower value 1.01 | locus YOR290C, strain snf2, stronger effect = lower value 0.929 | locus YOR316C, strain cot1, stronger effect = lower value 1 | locus YPL051W, strain arl3, stronger effect = lower value 0.995 | locus YPL078C, strain atp4, stronger effect = lower value 0.957 | locus YPL106C, strain sse1, stronger effect = lower value 1.12 | locus YPL240C, strain hsp82, stronger effect = lower value 1.01 | locus YPL256C, strain CLN2, stronger effect = lower value 1.02 | locus YPR119W, strain clb2, stronger effect = lower value 1.02 | locus YPR141C, strain kar3, stronger effect = lower value 1.01 | locus YPR167C, strain met16, stronger effect = lower value 0.956 | strain wtn01, stronger effect = lower value 0.969
